Out of some 350,000 compounds screened, about 1,300 (0.37%) were called active. The sample holds actives, similar compounds and a random draw of the others, so the mix is not that of the screen.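 How the source made its calls: active means mean added fluorescence quench of at least 8% versus neutral control, with both replicates also reaching 8%; inconclusive means only one of the mean or replicate conditions met; inactive means mean below 8% and not both replicates reaching 8%.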
experiment: F508del CFTR correction, initial screen, CFBE line, single point (AID 720511); settings: CFBE cells, YFP halide quenching, at 7.58 µM, hits give high values, % fluorescence drop versus neutral controls, stimulated with forskolin plus potentiator P3;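 further: cells transiently co-express mutant CFTR-F508del with the halide-sensitive YFP; corrector assay measuring rescue of mutant channel to the surface after 24 h compound exposure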

Activity (quench increase), inactive:
O=C(C[C@H]1CC[C@H]2[C@@H](COC[C@@H](O)CN2C(=O)c2ccc3c(c2)OCO3)O1)NC1Cc2ccccc2C1 3.06%
Cn1cc(C2OC(=O)c3ccccc32)c2ccccc21 (stereo unspecified) 1.54%
COc1ccc(/C=N/N=C2/C(=O)Nc3ccccc32)cc1O -1.27%
COc1ccc(N2CCN(S(=O)(=O)c3ccc4c(c3)NC(=O)C(C)C(=O)N4)CC2)cc1 (stereo unspecified) 0.269%
O=C(C[C@H]1C[C@@H]2c3cc(NC(=O)c4ccc5c(c4)OCO5)ccc3O[C@@H]2[C@@H](CO)O1)NCCN1CCCCC1 0.031%
C/C=C/c1cnc2c(c1)C(=O)N([C@@H](C)CO)C[C@@H](C)[C@@H](CN(C)S(=O)(=O)c1ccccc1F)O2 -0.914%
Cc1cc(-c2ccc(C)c(S(=O)(=O)NCCCN(Cc3ccccc3)C(C)C)c2)on1 0.63%
O=C(C[C@@H]1C=C[C@@H](NS(=O)(=O)c2ccccc2)[C@@H](CO)O1)NCc1ccccc1F -1.3%
CCS(=O)(=O)N1CC(=O)N2[C@H](CO)[C@@H](c3ccc(C#Cc4cccc(F)c4)cc3)[C@@H]2C1 7.13%
CS(=O)(=O)N1C[C@@H](O)COC[C@@H]2O[C@H](CC(=O)NC3Cc4ccccc4C3)CC[C@H]21 -1.79%
O=C(C1CCC1)N1CC(=O)N2[C@H](C1)[C@@H](c1ccc(-c3ccccc3F)cc1)[C@@H]2CO 1.31%
CCCn1nc(C(=O)Nc2ccc3nc(C)sc3c2)c2ccccc2c1=O -0.539%
CCN(CC)CCCNC(=O)c1cc2c(=O)[nH]c3ccc(C)cc3c2s1 4.04%
C[C@H]1CN([C@@H](C)CO)S(=O)(=O)c2ccc(C3=CCCCC3)cc2O[C@@H]1CN(C)Cc1ccccc1 -0.755%
C[C@H]1CN([C@@H](C)CO)C(=O)Cc2cc(NS(=O)(=O)c3cn(C)cn3)ccc2O[C@H]1CN(C)C(=O)Nc1ccc(F)cc1 2.2%
O=C1c2cccc3c([N+](=O)[O-])ccc(c23)C(=O)N1CC1CCCO1 (stereo unspecified) 0.491%
CNC(=O)c1cccc2nc3ccccc3nc12 -0.402%
C[C@@H]1CN([C@H](C)CO)C(=O)c2cccc(NC(=O)Nc3ccccc3)c2O[C@@H]1CN(C)C(=O)NC1CCCCC1 -1.15%
Cc1cccc(CNS(=O)(=O)c2ccc(-c3cnc(C4CC4)o3)cc2)c1 2.12%
C/C(=N\Nc1ccc(Cl)nn1)c1ccccc1O -2.03%
CC(C)NC(=O)Nc1ccc2c(c1)C(=O)N([C@H](C)CO)C[C@H](C)[C@H](CN(C)C(=O)CCC(F)(F)F)OCCCC[C@H](C)O2 0.243%
C[C@H]1CN([C@@H](C)CO)C(=O)c2cc(/C=C/c3ccccc3)cnc2O[C@@H]1CN(C)C(=O)c1ccc(F)cc1 -2.58%
O=C(COC(=O)c1ccc(F)cc1)NCC1COc2ccccc2O1 (stereo unspecified) -0.696%
CCCNC(=O)[C@@H]1[C@@H](CO)[C@@H]2Cn3c(cccc3=O)[C@H]1N2C(=O)Nc1cc(F)ccc1F -0.221%
O=C(NCC1COc2ccccc2O1)C1(c2ccccc2)CCCC1 (stereo unspecified) 1.14%
C[C@@H]1CN([C@@H](C)CO)S(=O)(=O)c2ccc(-c3ccc(F)cc3)cc2O[C@@H]1CN(C)CC1CC1 2.11%
C[C@H](CO)N1C[C@H](C)[C@@H](CN(C)S(=O)(=O)c2ccccc2)Oc2ncc(-c3ccncc3)cc2C1=O 0.7%
CCCC#Cc1cnc2c(c1)C(=O)N([C@@H](C)CO)C[C@@H](C)[C@@H](CN(C)Cc1ccccc1F)O2 0.509%
CCCN(C)C[C@@H]1Oc2ncc(-c3ccccc3F)cc2C(=O)N([C@@H](C)CO)C[C@@H]1C -1.56%
Cc1noc(C)c1S(=O)(=O)N(C)C[C@H]1Oc2c(NC(=O)c3cnccn3)cccc2C(=O)N([C@H](C)CO)C[C@H]1C -0.706%
C[C@@H]1CN([C@H](C)CO)C(=O)c2cc(NS(=O)(=O)c3ccc(Cl)cc3)ccc2O[C@@H]1CN(C)CC1CCCCC1 -0.515%
O=C(N[C@H]1CC[C@H](CCn2cc(-c3ccccc3F)nn2)O[C@@H]1CO)c1ccc2c(c1)OCO2 -1.87%
Cc1noc(C)c1NC(=O)N(C)C[C@H]1OCCCC[C@@H](C)Oc2ccc(NC(=O)NC(C)C)cc2C(=O)N([C@H](C)CO)C[C@@H]1C 1.72%
CCc1c(C)nc2c(-c3ccccc3)c(C)nn2c1Nc1ccc(NC(C)=O)cc1 0.439%
O=C(NCCC1CCCCN1S(=O)(=O)c1ccc(F)cc1)C(=O)NC1CC1 (stereo unspecified) 3.1%
Cc1ccc(S(=O)(=O)N2C[C@H](O)COC[C@H]3O[C@H](CC(=O)N[C@H]4CCN(Cc5ccccc5)C4)CC[C@@H]32)cc1 0.736%
S=c1[nH]nc(-c2ccc(Cl)cc2)n1CC1CCCO1 (stereo unspecified) -0.339%
CC(=O)Nc1ccc2nc(NC(=O)CS(=O)(=O)c3ccc(F)cc3)sc2c1 0.717%

Activity (quench increase), active:
O=C(NCCC1CCCCN1S(=O)(=O)c1cccs1)C(=O)Nc1ccc(F)cc1F (stereo unspecified) 8.8%
Cc1noc(C)c1C(=O)NCC1COc2ccccc2O1 (stereo unspecified) 19.3%
COc1cc(OC)c2c(-c3cccc(-c4cccc(N)c4)c3)cc(=O)oc2c1 8.2%
CC[N+]1(CC)CC2=Cc3ccccc3CC2C1 (stereo unspecified) 13.8%
CCOc1ccc(NC(=O)c2ccc(NC(=O)CN3C(=O)C(=O)N(CC(C)C)C3=O)cc2)cc1 9.37%
COc1cc(C#Cc2ccc3cc(CCCO)oc(=O)c3c2)cc(OC)c1 9.06%
Cc1c(CCC(=O)O)c(=O)oc2c(C)c(OCc3ccccc3Cl)ccc12 9.04%
CCN(CC)c1ccc(/C=N/NC(=O)c2cnccn2)c(O)c1 19.1%

Reference: PubChem BioAssay AID720511 (Broad Institute, 2013)
